Results taken from PubChem BioAssay AID1159580 (chemical genetic matrix, 2015).
Values joined by “and” are separate entries in the source; they are usually repeats but may differ in a detail not shown here. Equal entries are not always repeated. In all, about 5,500 compounds went through this assay and about 2,000 (36%) were called active. Roughly 18% stayed inconclusive and do not appear here. No stated cut-off is given here; in the data, active means normalized growth mostly below about 0.91 (no sharp cut-off); inconclusive means no clear call, values can overlap the other calls; inactive means mostly above about 0.92. This is one part of the list.

Assay: chemical genetic growth profiling, strain panel (AID 1159580);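 further: tested at 20 µM; growth read once vehicle control cultures reached saturation at 30 °C; 1 = growth at the plate median or of vehicle wells; lower values mean less growth of the strain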
Settings: S. cerevisiae deletion strains, growth OD

Measured: normalized growth

CCCC1O[C@@H]2CC3C4CCC5=CC(=O)C=CC5(C)C4[C@@H](O)CC3(C)[C@]2(C(=O)CO)O1 (stereo partly specified)
inactive: locus YAL013W, strain DEP1, active compounds read low 1 | locus YAL021C, strain ccr4, active compounds read low 1.01 | locus YAL026C, strain drs2, active compounds read low 1.01 | locus YAL030W, strain snc1, active compounds read low 1.01 | locus YBL061C, strain skt5, active compounds read low 1 | locus YBR009C, strain hhf1, active compounds read low 0.995 | locus YBR021W, strain FUR4, active compounds read low 1 | locus YBR023C, strain chs3, active compounds read low 1.02 | locus YBR171W, strain sec66, active compounds read low 1.01 | locus YBR229C, strain ROT2, active compounds read low 1 | locus YBR231C, strain swc5, active compounds read low 1 | locus YBR279W, strain paf1, active compounds read low 1.01 | locus YCL011C, strain gbp2, active compounds read low 0.996 | locus YCL016C, strain dcc1, active compounds read low 1.01 | locus YCL029C, strain bik1, active compounds read low 1.01 | locus YCL069W, strain vba3, active compounds read low 1.01 | locus YCR088W, strain abp1, active compounds read low 1.01 | locus YDL005C, strain med2, active compounds read low 0.985 | locus YDL035C, strain GPR1, active compounds read low 0.994 | locus YDL040C, strain nat1, active compounds read low 1.01 | locus YDL074C, strain BRE1, active compounds read low 1 | locus YDL101C, strain DUN1, active compounds read low 1.01 | locus YDL134C, strain PPH21, active compounds read low 1 | locus YDL185W, strain tfp1, active compounds read low 1.01 | locus YDL192W, strain arf1, active compounds read low 1.02 | locus YDR001C, strain nth1, active compounds read low 0.993 | locus YDR069C, strain doa4, active compounds read low 1 | locus YDR101C, strain arx1, active compounds read low 1.01 | locus YDR137W, strain rgp1, active compounds read low 0.989 | locus YDR150W, strain NUM1, active compounds read low 0.997 | locus YDR159W, strain sac3, active compounds read low 0.972 | locus YDR162C, strain NBP2, active compounds read low 1 | locus YDR195W, strain ref2 0.971 | locus YDR297W, strain sur2, active compounds read low 1.01 | locus YDR318W, strain mcm21, active compounds read low 1.03 | locus YDR334W, strain swr1, active compounds read low 1.03 | locus YDR335W, strain msn5, active compounds read low 1.01 | locus YDR388W, active compounds read low 1.02 | locus YDR392W, strain spt3, active compounds read low 1.04 | locus YDR502C, strain sam2, active compounds read low 1.02 | locus YEL003W, strain gim4, active compounds read low 1.02 | locus YEL037C, strain rad23, active compounds read low 0.995 | locus YEL061C, strain CIN8 (second series), active compounds read low 1.02 | locus YEL061C, strain CIN8, active compounds read low 1 | locus YER015W, strain faa2, active compounds read low 1.01 | locus YER016W, strain bim1, active compounds read low 1 | locus YER110C, active compounds read low 1.02 | locus YER111C, strain swi4, active compounds read low 1.02 | locus YER155C, strain BEM2 (second series), active compounds read low 1.05 | locus YER155C, strain BEM2, active compounds read low 0.989 | locus YER167W, strain BCK2, active compounds read low 1.01 | locus YFR010W, strain ubp6, active compounds read low 0.987 | locus YGL078C, strain dbp3, active compounds read low 1.01 | locus YGL086W, strain mad1, active compounds read low 1 | locus YGL167C, strain pmr1, active compounds read low 1.01 | locus YGL173C, strain kem1, active compounds read low 1 | locus YGL227W, strain vid30, active compounds read low 1 | locus YGL240W, strain doc1, active compounds read low 0.982 | locus YGL248W, strain PDE1, active compounds read low 1.01 | locus YGL253W, strain hxk2, active compounds read low 1.02 | locus YGR078C, strain PAC10, active compounds read low 0.986 | locus YGR135W, strain pre9, active compounds read low 0.998 | locus YGR229C, strain SMI1, active compounds read low 0.992 | locus YGR252W, strain gcn5, active compounds read low 1.06 | locus YHR013C, strain ard1, active compounds read low 1.03 | locus YHR027C, strain rpn1, active compounds read low 1.01 | locus YHR030C, strain SLT2, active compounds read low 1 and 1.02 | locus YHR079C, strain IRE1 (second series), active compounds read low 1.01 | locus YHR079C, strain IRE1, active compounds read low 1.01 | locus YHR094C, strain hxt1, active compounds read low 1.02 | locus YHR129C, strain ARP1, active compounds read low 1 | locus YHR142W, strain chs7, active compounds read low 1.02 | locus YHR200W, strain rpn10, active compounds read low 1.03 | locus YIL066C, strain RNR3, active compounds read low 1.01 | locus YIL073C, strain SPO22, active compounds read low 1.07 | locus YIL125W, strain kgd1, active compounds read low 0.997 | locus YIR030C, strain dcg1, active compounds read low 1.02 | locus YJL092W, strain hpr5, active compounds read low 1 | locus YJL095W, strain BCK1 (second series), active compounds read low 1.01 | locus YJL095W, strain BCK1, active compounds read low 0.994 and 1.02 | locus YJL115W, strain asf1, active compounds read low 1 | locus YJL129C, strain trk1, active compounds read low 0.98 | locus YJL134W, strain LCB3, active compounds read low 1 | locus YJL154C, strain vps35, active compounds read low 1.01 | locus YJL164C, strain tpk1, active compounds read low 1 | locus YJL166W, strain qcr8, active compounds read low 1.01 | locus YJL168C, strain set2, active compounds read low 1.02 | locus YJL187C, strain SWE1 (second series), active compounds read low 1 | locus YJL187C, strain SWE1, active compounds read low 1.02 | locus YJR043C, strain POL32, active compounds read low 1 | locus YJR066W, strain TOR1, active compounds read low 0.978
